Source: PubChem BioAssay (Milwaukee Institute for Drug Discovery)
Only some compounds are listed: those with a hit (about 6.8% of all), similar ones and a draw of the others.
Cy5 interf NS3h: Cy5 fluorescence quenchers or enhancers, artefact control for HCV NS3 helicase inhibitor project, biochemical, ChemBridge library, Cy5 readout | AID 720488, 2013 | 16,000 tested, 6% active | fluorescence interference ratio at 100 µM | Cy5-dT15 DNA with NS3h, fluorescence interference; actives lie on both sides; signal over control mean, under 1 quenches;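 active = compound fluorescence over control fluorescence at most 0.8, a quencher, or at least a set upper limit, an enhancer; inactive = ratio between 0.8 and the set upper limit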
HCV NS3h FP: HCV NS3 helicase inhibitors, primary screen, biochemical, fluorescence polarization, ChemBridge library. NS3h Cy5-dT15 DNA binding. Hepatitis C virus NS3 helicase. 16,000 tested, 1.6% active. inhibition, % at 100 µM. AID 687043, 2013;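 active = inhibition above the average over every tested compound plus 3 SD, cut at about 40% in these data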
HCV NS3h conf: HCV NS3 helicase inhibitors, retest, confirmation, biochemical, fluorescence polarization, ChemBridge library; shares compounds with HCV NS3h FP; NS3h binding to Cy5-dT15 DNA; inhibition, % at 100 µM; 240 tested, 20% active; AID 720485, 2013;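 active = percent inhibition of 50% or more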
SSB FP counter: E. coli SSB-DNA binding inhibitors, counter-screen for HCV NS3 helicase inhibitor project, biochemical, fluorescence polarization, selected ChemBridge compounds. 240 tested, 40% active. E. coli SSB binding Cy5-dT15. inhibition, % at 100 µM. shares compounds with HCV NS3h FP;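 active = inhibition of at least 50%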;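 note: displacers lower Cy5 polarization so higher inhibition means more SSB displaced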
Target sequence (P0AGE0 whole entry, looked up): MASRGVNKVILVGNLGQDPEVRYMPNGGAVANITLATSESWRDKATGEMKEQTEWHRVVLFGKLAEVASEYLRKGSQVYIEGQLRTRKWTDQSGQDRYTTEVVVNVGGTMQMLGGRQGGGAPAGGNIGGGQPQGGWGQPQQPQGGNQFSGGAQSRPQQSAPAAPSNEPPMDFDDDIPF
Cy5 SSB interf: Cy5 fluorescence interference with SSB-bound oligo, artefact control for HCV NS3 helicase inhibitor project, biochemical, E. coli SSB, selected ChemBridge compounds | fluorescence interference ratio at 100 µM | AID 720487, 2013 | shares compounds with HCV NS3h FP | Cy5-dT15/E. coli SSB fluorescence interference; actives lie on both sides | 240 tested, 8% active;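 active = fluorescence interference ratio at or above 1.2, signal boosting, or at or below 0.8, signal quenching; inactive = ratio between 0.8 and 1.2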;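 note: ratio of compound well signal to mean negative control signal so 1 means no effect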
Cy5 fluor confirm: Cy5-DNA-NS3h complex fluorescence interference, confirmation, artefact control for HCV NS3 helicase inhibitor project, biochemical, ChemBridge library | shares compounds with HCV NS3h FP | 240 tested, 44% active | Cy5-dT15 DNA/NS3h fluorescence interference counterscreen | fluorescence interference ratio at 100 µM, hits read low;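 active = fluorescence interference ratio at or below 0.8 quencher or at or above a set limitenhancer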;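 note: ratio of compound fluorescence to mean of negative controls so 1 means no interference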
* = called active by the depositor; ! = not active in a repeat.

SMILES	Cy5 interf NS3h	HCV NS3h FP	others
O=C1NC(=O)C(=Cc2ccc(O)c(O)c2)C(=O)N1	0.97	35
CC(C)N1CCN(Cc2cc(Br)ccc2O)CC1	0.95	-13
CC1=[N+]([O-])C(C(=O)c2ccccc2)N(O)C1(C)C (centres undefined)	1	2
N#CC1=C(N)Oc2c(c(=O)oc3ccccc23)C1c1cccc([N+](=O)[O-])c1 (centres undefined)	1.1	19
O=C1NC(=O)C(=Cc2ccccc2OCc2ccccc2Cl)C(=O)N1	0.58*	56*	HCV NS3h conf=25;SSB FP counter=28;Cy5 SSB interf=0.92;Cy5 fluor confirm=0.73*
CC1(C)C(=O)N(c2ccccc2)C(=O)N(c2ccccc2)C1=O	0.94	-1
Cc1ccc(N2C(=O)/C(=C/c3ccc(-c4cccc(C(=O)O)c4)o3)C(=O)NC2=S)cc1	1	83*	HCV NS3h conf=55*;SSB FP counter=105*;Cy5 SSB interf=0.81;Cy5 fluor confirm=0.93
COc1ccc(CN2CCN(Cc3cccc(Br)c3)CC2)cc1Br	1	-1
COc1ccccc1CNCCc1ccc(Cl)cc1	1.1	-6
COc1ccc(C=C(C#N)C#N)cc1O	1	27
O=C(Nc1cccc2ccccc12)NC1CN2CCC1CC2 (centres undefined)	1.1	-1
Cc1ccc(-n2c(C)cc(/C=C3\C(=O)NC(=S)N(c4ccccc4)C3=O)c2C)cc1	0.97	0
O=C(Cn1c[n+]([N-][N+](=O)[O-])cn1)N1CCN(C(=O)Cn2c[n+]([N-][N+](=O)[O-])cn2)CC1	1.1	0
CCN1CCN(c2ccc(C(F)(F)F)cn2)CC1	0.98	-15
Cc1cc(-c2ccc(C=C3C(=O)NC(=S)NC3=O)o2)cc([N+](=O)[O-])c1C	0.93	17
Cc1cc([N+](=O)[O-])nn1CC(=O)Nc1ccc(Cl)cc1C(=O)c1ccccc1	0.57*	9
CCCCOC(=O)COc1cc(C)cc2oc(=O)c3c(c12)CCC3	1.1	54*	HCV NS3h conf=-3;SSB FP counter=8;Cy5 SSB interf=0.96;Cy5 fluor confirm=0.93
CCN(CC)CCNC(=O)CN1CCCC1=O	0.95	-7
CCN1CCC2(CC1)CC(C)c1cccc(C)c1N2 (centres undefined)	1.1	-18
O=[N+]([O-])c1ccc(N2CCCC2)c(F)c1Br	0.84	-3
CN1C(=O)C(=Cc2ccc(-c3cccc(C(=O)O)c3)o2)C(=O)N(C)C1=O	0.97	32
OC1C2CCCC1C(N1CCCCC1)CC2 (centres undefined)	0.99	1
O=[N+]([O-])c1ccc(NCC(O)c2ccccc2)c2ncccc12 (centres undefined)	0.65*	36
O=C1NC(=O)C(=Cc2ccc(-c3cc([N+](=O)[O-])ccc3O)o2)C(=O)N1	1.7*	185*	HCV NS3h conf=100*;SSB FP counter=100*;Cy5 SSB interf=0.91;Cy5 fluor confirm=1.2
Cc1ccc(C)n1-c1ccc(N2CCNCC2)c([N+](=O)[O-])c1	0.32*	-18
SMILES	Cy5 interf NS3h	HCV NS3h FP	others
O=C1NC(=S)NC(=O)C1CCCC=C(Cl)Cl	0.98	29	HCV NS3h conf=29;SSB FP counter=41;Cy5 SSB interf=0.95;Cy5 fluor confirm=0.99
CC1=NN(c2ccccc2)C(=O)C1=Cc1c(O)[nH]c(=O)[nH]c1=O	0.71*	14
Cc1ccc(N2C(=O)CC(=O)NC2=S)cc1	1	3
Cc1ccc(NC(=O)c2nc[nH]c2C(=O)Nc2ccc(Br)cc2C(=O)c2ccccc2)cc1	1.1	-2
O=C1NC(=O)C(=Cc2ccc(OCc3cccc(C(=O)O)c3)cc2)C(=O)N1	1.1	-4
Cc1cc(OCc2ccccc2)c2c3c(c(=O)oc2c1)CCC3	1.1	9
O=C1NC(=O)N(c2ccccc2)C(=O)/C1=C\c1ccc(-c2ccc(C(=O)O)cc2)o1	0.95	83*	HCV NS3h conf=91*;SSB FP counter=94*;Cy5 SSB interf=0.84;Cy5 fluor confirm=0.76*
CC(C)Oc1ccc(Br)cc1C=C1C(=O)NC(=O)NC1=O	1.1	15
O=[N+]([O-])c1ccc(NCCOc2cccc3ccccc23)c2ncccc12	0.75*	8
Cc1ccc(N2C(=O)CC(=O)N(C)C2=S)cc1	1	-3
COC(=O)c1[nH]cnc1C(=O)Nc1ccc(Cl)cc1C(=O)c1ccccc1	0.72*!	16
